Assay in all cases: NCI-60 one-dose screen, 48 h (100 = growth as untreated, 0 = no growth, -100 = all killed)
Holding throughout (details): 10 µM unless noted

The subject of experiment [1] is SK-MEL-2 melanoma.
Experiment [2] concerns EKVX NSCLC.
Experiment [3] relates to UO-31 renal.
Experiment [4] concerns TK-10 renal.
Experiment [5] deals with ACHN renal.
Experiment [6] has as its system CAKI-1 renal.
Experiment [7] concerns A498 renal.
For experiment [8], the system named is CCRF-CEM leukemia.
Experiment [9] has as its system SR leukemia.
Experiment [10] has as its system RPMI-8226 leukemia.
For experiment [11], the system named is OVCAR-8 ovarian.
Experiment [12] concerns OVCAR-5 ovarian.
For experiment [13], the system named is OVCAR-4 ovarian.
Experiment [14] concerns IGROV1 ovarian.
For experiment [15], the system named is OVCAR-3 ovarian.
Experiment [16] deals with HS 578T breast.
Experiment [17] concerns NCI/ADR-RES ovarian.
The test system of experiment [18] is SK-OV-3 ovarian.
Experiment [19] has as its system MOLT-4 leukemia.

Compounds without any hit were thinned out: in the full panel of roughly 83,000, 20% have a hit.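 Treatment: one concentration, 48 hours, 96-well format. Scoring: percent growth, with anything below 10 considered active.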 Unmarked numbers belong to inactive results. The source made the active and inactive calls.

With `CCOc1ccc(-n2nc(C(=O)Nc3ccccc3)nc2-c2cc(OC)c(OC)c(OC)c2)cc1`, the growth in experiment [1] was 37.7%; in experiment [2], 53.2%; in [3], 37.7%; in experiment [4] it was 72.4%; in experiment [5], 62.8%; in experiment [6] it was 51.6%. The growth in experiment [7] is 10.3%; in experiment [8], 50.8%; in experiment [9], 17%; in experiment [10], 47.4%; in experiment [11], 61.6%; in experiment [12], 84.1%. The growth in experiment [13] was 59.5%; in experiment [14], 55.1%; in experiment [15], 43.2%; in [16], 39.6%; in [17] it was 45.7%.
With `N#CN1CCC[C@H]1C(=O)N1CCc2c(-c3[nH]nc4ncccc34)cccc21`, the growth in experiment [1] was 3.74% (active); in [2], 14.6%; in experiment [3] it was 2.24% (active); in [4] it was -15.6% (active); in experiment [5] it was 6.01% (active); in experiment [6], -32.8% (active). For the same compound, the growth is -36.5% (active) in experiment [7]; 17.5% in [8]; 6.84% (active) in [9]; 18.1% in experiment [10]; 1.11% (active) in [11]; 56.3% in experiment [12]. Further, the growth was 18.5% in [13]; -1.17% (active) in experiment [18]; 17.1% in experiment [14]; -32% (active) in [15]; -2.6% (active) in experiment [16]; 8.38% (active) in experiment [17].
As for `CCOC(=O)c1c(C)oc2ncnc(N3CCN(C(=O)COc4ccc(SC)cc4)CC3)c12`, the growth in experiment [1] was 95.4%; in [2] it was 88.1%; in experiment [3], 74.4%; in experiment [4], 103%; in experiment [5] it was 93.5%; in experiment [6] it was 82.7%. Moreover, the growth in [8] was 91.5%; in experiment [19], 88.6%; in experiment [9], 84.3%; in experiment [10] it was 81.6%; in experiment [11] it was 87.6%; in [12] it was 98.2%. In addition, the growth in experiment [13] is 75%; in experiment [18] it was 86.1%; in experiment [14] it was 90.4%; in [15], 100%; in experiment [16] it was 81.7%; in experiment [17], 85.7%.
In the case of `c1ccc2[nH]c(-c3ccc(Nc4nc(N5CCCC5)nc5[nH]ncc45)cc3)nc2c1`, the growth is -48.1% (active) in experiment [1]; -8.31% (active) in experiment [2]; -27.1% (active) in experiment [3]; -6.9% (active) in [4]; -58.3% (active) in experiment [5]; -22.3% (active) in experiment [6]. Further, the growth in experiment [7] is 94.5%; in experiment [8] it was -29.7% (active); in [9] it was -31.1% (active); in [10] it was -34.4% (active); in experiment [11] it was -55.1% (active); in [12], 17.9%. In addition, the growth was 10.7% in experiment [13]; 22.2% in experiment [18]; 4.03% (active) in experiment [14]; -53.1% (active) in experiment [15]; -34% (active) in experiment [16]; 1.12% (active) in experiment [17].
For `N#C/C(=C\c1ccc(-c2cc(C(F)(F)F)ccc2Cl)o1)c1nc(-c2ccco2)cs1`, the growth is 103% in [1]; 91.6% in [2]; 87.9% in experiment [3]; 121% in experiment [4]; 105% in experiment [5]; 86.2% in experiment [6]. The growth in [7] is 105%; in experiment [8], 103%; in [19], 101%; in experiment [10], 101%; in experiment [11] it was 103%; in experiment [12] it was 98.9%. The growth in experiment [13] is 85.1%; in [18], 100%; in experiment [14], 104%; in [15] it was 113%; in [16] it was 103%; in [17] it was 106%.
In the case of `N#CN1CC[C@H](C(=O)Nc2cc3cc(C(N)=O)ccc3cn2)C1`, the growth is -64.3% (active) in experiment [1]; 2.35% (active) in experiment [2]; 17.7% in experiment [3]; -17.7% (active) in experiment [4]; 6.51% (active) in experiment [5]; 11.9% in experiment [6]. In addition, the growth in [7] was -34.4% (active); in experiment [8], 7.66% (active); in [9], 0.903% (active); in [10] it was 8.19% (active); in experiment [11], 1.62% (active); in [12] it was 5.15% (active). Also, the growth in [13] is 4.32% (active); in experiment [18], -10.2% (active); in experiment [14], 15.7%; in experiment [15] it was -14.4% (active); in [16] it was -0.591% (active); in experiment [17], 1.36% (active).
For `COc1cc2c(cc1O)CC[C@@H]1[C@@H]2CC[C@]2(C)[C@@H](OCCN(C)C)CC[C@@H]12`, the growth in experiment [1] is 25.8%; in experiment [2], 65.2%; in experiment [3], 72.3%; in experiment [4], 85.1%; in [5] it was 57.9%; in experiment [6] it was 75.3%. For the same compound, the growth was 40.3% in experiment [7]; 10.3% in [8]; 33.9% in experiment [19]; -11.6% (active) in experiment [9]; 5.96% (active) in experiment [10]; 65.6% in [11]. Besides, the growth in [13] is 47%; in experiment [18], 63%; in experiment [14], 73.4%; in experiment [15], 12.5%; in [16] it was 27%; in experiment [17], 17.9%.
For the compound `COc1ccc(CN2c3ccccc3Sc3ccccc32)cc1O`, the growth in experiment [1] was 8.98% (active); in experiment [2], 36.7%; in experiment [3] it was 24.4%; in experiment [4], 58.3%; in [5] it was 41.7%; in experiment [6], 36.2%. Moreover, the growth in experiment [7] was 76.4%; in experiment [8], 8.29% (active); in experiment [9], 16.1%; in [10], 24.4%; in experiment [11], 22.1%; in [12], 86%. The growth in experiment [13] is 45.7%; in experiment [18], 29.1%; in [14], 30.2%; in [15], 7.47% (active); in experiment [16], 33%; in [17], 18.5%.

The record behind these values is PubChem BioAssay (NCI).
